From PubChem BioAssay
The source made the active and inactive calls.

Legend:
[1] = test system: Plasmodium falciparum Sir2 (PF13_0152, Sir2A); assay: pfSir2 binders on small-molecule microarrays, primary screen, biochemical, small-molecule microarray, 635 nm fluorescence (AID 1098); settings: small-molecule microarray binding, fluorescence 635 nm; higher = more signal;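 also: score merges spot fluorescence intensity with its signal-to-noise ratio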
[2] = small-molecule microarray binders of probe aDKK1, primary screen, biochemical, biotinylated probe, 635/667 nm fluorescence (AID 1099); settings: higher = more signal;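 also: score merges 667nm spot fluorescence with signal to noise across triplicate slides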
[3] = small-molecule microarray binders of probe aCHRDL2, primary screen, biochemical, biotinylated probe, 635/667 nm fluorescence (AID 1100); settings: higher = more signal
[4] = splicing luciferase reporter signal modulators, primary screen, spliceosome inhibition project, cell-based, HEK293, splice +/- reporter (AID 1101); settings: luminescence, 24 h, higher = more signal, called active from +8 up or from −8 down;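 also: HEK293 cells carrying a splicing-competent luciferase reporter gene; test concentration not given here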
[5] = biological target: Fibroblast growth factor 10 (Homo sapiens) (UniProt O15520); assay: FGF10 binders on small-molecule microarrays, primary screen, biochemical, small-molecule microarray, 635 nm fluorescence (AID 1102); settings: FGF10 binding, fluorescence 635 nm, higher = more signal
[6] = test system: glycogen synthase kinase-3 (GSK3A per assay name; protocol says GSK3B); assay: GSK3 binders on small-molecule microarrays, primary screen, biochemical, small-molecule microarray, 635 nm fluorescence, GSK3A (AID 1103); settings: small-molecule microarray binding, fluorescence 635 nm; higher = more signal; also: the record names both GSK3A and GSK3B
[7] = biological target: Epidermal growth factor receptor (Homo sapiens) (UniProt P00533); assay: EGFR binders on small-molecule microarrays, primary screen, biochemical, small-molecule microarray, 635 nm fluorescence (AID 1104); settings: EGFR binding, higher = more signal;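 also: score merges 667 nm emission intensity with spot signal to noise over triplicate slides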
[8] = biological target: Follistatin-related protein 3 (Homo sapiens) (UniProt O95633); assay: FSTL3 binders on small-molecule microarrays, primary screen, biochemical, small-molecule microarray, 635 nm fluorescence (AID 1105); settings: FSTL3 binding, higher = more signal;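 also: score merges emission near 667 nm and signal to noise per printed spot across three slides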
[9] = biological target: Dickkopf-related protein 1 (Homo sapiens) (UniProt O94907); assay: DKK1 binders on small-molecule microarrays, primary screen, biochemical, small-molecule microarray, 635 nm fluorescence scan (AID 1106); settings: DKK1 binding, higher = more signal;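 also: score merges emission near 667 nm with signal to noise over three replicate slides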
[10] = test system: Inhibin beta A chain (activin A); assay: INHBA (activin A) binders on microarrays, primary screen, biochemical, small-molecule microarray, 635 nm fluorescence scan (AID 1107); settings: small-molecule microarray binding, higher = more signal;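 also: mouse activin A protein probed at 4.33 µg/mL on printed slides; score merges bound-protein fluorescence near 667 nm with spot signal-to-noise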
[11] = test system: Human papillomavirus type 1a protein E7 (residues 44-93); assay: HPV1a E7 fragment binders on microarrays, primary screen, biochemical, small-molecule microarray, residues 44-93, 635 nm fluorescence (AID 1108); settings: small-molecule microarray binding, fluorescence 635 nm; higher = more signal;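 also: E7 fragment applied at 1 µg/mL in TBST for 1 h at 4 C; score combines spot fluorescence with its signal to noise ratio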
[12] = modulators of HCV replicon luciferase signal, primary screen, HCV replication inhibitor project, Huh7 cells, luciferase reporter (AID 1109); settings: 48 h, higher = more signal;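 also: huh7 hepatoma cells harbouring a luciferase neomycin HCV replicon reporter; luciferase luminescence as measure of HCV replicon replication; test concentration not given here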
[13] = biological target: Left-right determination factor 2 (Homo sapiens) (UniProt O00292); assay: LEFTY2 binders on small-molecule microarrays, primary screen, biochemical, small-molecule microarray, 635 nm fluorescence scan (AID 1110); settings: LEFTY2 binding, higher = more signal
[14] = biological target: Calmodulin-1 (Homo sapiens) (UniProt P0DP23); assay: CALM1 binders on microarrays, EGTA buffer, profiling panel, biochemical, small-molecule microarray, Cy5-labelled CALM1 (AID 1111); settings: Cy5-CALM1 binding fluorescence, higher = more signal;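 also: labelled calmodulin applied in Tris saline Tween buffer holding calcium plus EGTA and DTT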
[15] = biological target: Calmodulin-1 (Homo sapiens) (UniProt P0DP23); assay: calcium-bound CALM1 binders on microarrays, profiling panel, artefact control for SMM control-protein annotation, biochemical, small-molecule microarray, Cy5-labelled CALM1, plus calcium (AID 1112); settings: Cy5-CALM1 binding fluorescence, higher = more signal;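 also: score merges spot fluorescence with signal to noise from triplicate slides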
[16] = small-molecule microarray binders of probe aWnt5a, primary screen, biochemical, biotinylated probe, 635/667 nm fluorescence (AID 1113); settings: higher = more signal;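 also: score merges 667 nm fluorescence intensity with signal-to-noise per printed feature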
[17] = small-molecule microarray binders of probe aShh, primary screen, biochemical, biotinylated probe, 635/667 nm fluorescence (AID 1114); settings: higher = more signal;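 also: probe is biotin-labelled aShh protein from a stem cell growth factor screen; measures binding of labelled protein to compounds printed on the slide; score merges feature fluorescence at 667 nm with signal-to-noise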
[18] = small-molecule microarray binders of probe aNog, primary screen, biochemical, biotinylated probe, 635/667 nm fluorescence (AID 1115); settings: higher = more signal;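 also: probe is biotinylated aNog protein used at 0.15 µg/mL for 1 h at 4 C; z-score combines 667 nm fluorescence of each spot with its signal to noise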
[19] = biological target: Torsin-1A-interacting protein 1 (Homo sapiens) (UniProt Q5JTV8); assay: LAP1 binders from COS7 cell lysate, primary screen, small-molecule microarray, 635/667 nm fluorescence (AID 1116); settings: COS7-hLAP1 lysate binding, 635 nm fluorescence, higher = more signal
[20] = biological target: Alpha-bungarotoxin (Bungarus multicinctus) (UniProt P60615); assay: alpha-bungarotoxin binders on microarray, profiling panel, artefact control for SMM control protein annotation, biochemical, small-molecule microarray, Alexa647 label, 635/667 nm fluorescence (AID 1117); settings: alpha-BTX-A647 binding fluorescence, higher = more signal
Sequence of Alpha-bungarotoxin (Bungarus multicinctus) (P60615 whole entry, looked up): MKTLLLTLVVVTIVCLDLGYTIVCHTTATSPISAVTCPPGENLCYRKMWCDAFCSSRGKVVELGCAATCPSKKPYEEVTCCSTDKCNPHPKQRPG

Sequence of Follistatin-related protein 3 (Homo sapiens) (O95633 whole entry, looked up): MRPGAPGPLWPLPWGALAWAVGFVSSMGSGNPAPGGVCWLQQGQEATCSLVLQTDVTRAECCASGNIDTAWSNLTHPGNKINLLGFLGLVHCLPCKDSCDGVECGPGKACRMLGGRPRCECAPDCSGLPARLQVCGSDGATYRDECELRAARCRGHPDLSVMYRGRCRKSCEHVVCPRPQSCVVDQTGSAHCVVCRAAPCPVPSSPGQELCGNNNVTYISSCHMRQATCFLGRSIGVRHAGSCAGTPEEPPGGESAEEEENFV
Sequence of Torsin-1A-interacting protein 1 (Homo sapiens) (Q5JTV8 whole entry, looked up): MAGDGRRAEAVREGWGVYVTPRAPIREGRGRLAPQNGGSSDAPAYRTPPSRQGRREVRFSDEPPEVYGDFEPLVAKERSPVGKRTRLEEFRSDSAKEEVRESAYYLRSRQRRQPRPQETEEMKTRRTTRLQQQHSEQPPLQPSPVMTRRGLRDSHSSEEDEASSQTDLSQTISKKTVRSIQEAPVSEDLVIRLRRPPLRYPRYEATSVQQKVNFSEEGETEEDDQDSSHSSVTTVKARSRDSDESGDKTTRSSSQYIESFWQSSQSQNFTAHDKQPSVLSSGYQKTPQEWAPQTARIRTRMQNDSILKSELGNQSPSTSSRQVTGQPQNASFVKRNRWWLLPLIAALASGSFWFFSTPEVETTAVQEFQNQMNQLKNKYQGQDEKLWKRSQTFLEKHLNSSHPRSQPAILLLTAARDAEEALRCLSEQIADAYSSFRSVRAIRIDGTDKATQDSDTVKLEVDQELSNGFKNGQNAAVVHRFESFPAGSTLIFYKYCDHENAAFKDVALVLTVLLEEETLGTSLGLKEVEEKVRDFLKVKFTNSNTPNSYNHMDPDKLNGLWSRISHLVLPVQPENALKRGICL
Sequence of Left-right determination factor 2 (Homo sapiens) (O00292 whole entry, looked up): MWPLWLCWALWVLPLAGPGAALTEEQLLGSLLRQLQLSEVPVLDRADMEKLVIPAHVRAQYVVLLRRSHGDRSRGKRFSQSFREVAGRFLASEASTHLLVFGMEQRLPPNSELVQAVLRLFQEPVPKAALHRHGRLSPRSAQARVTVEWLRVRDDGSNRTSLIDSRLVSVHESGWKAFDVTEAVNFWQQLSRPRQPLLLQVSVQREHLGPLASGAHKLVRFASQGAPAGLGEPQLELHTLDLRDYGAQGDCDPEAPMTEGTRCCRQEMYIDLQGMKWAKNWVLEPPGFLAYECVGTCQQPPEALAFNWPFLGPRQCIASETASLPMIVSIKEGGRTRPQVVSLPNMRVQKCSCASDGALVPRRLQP
Sequence of Dickkopf-related protein 1 (Homo sapiens) (O94907 whole entry, looked up): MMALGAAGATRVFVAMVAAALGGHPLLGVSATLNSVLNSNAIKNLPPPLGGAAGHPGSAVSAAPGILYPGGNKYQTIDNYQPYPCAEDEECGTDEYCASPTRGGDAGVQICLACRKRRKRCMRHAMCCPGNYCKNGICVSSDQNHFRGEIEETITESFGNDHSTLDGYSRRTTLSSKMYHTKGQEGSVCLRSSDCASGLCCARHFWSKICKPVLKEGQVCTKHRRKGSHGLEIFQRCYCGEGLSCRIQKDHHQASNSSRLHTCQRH
Sequence of Epidermal growth factor receptor (Homo sapiens) (P00533 whole entry, looked up): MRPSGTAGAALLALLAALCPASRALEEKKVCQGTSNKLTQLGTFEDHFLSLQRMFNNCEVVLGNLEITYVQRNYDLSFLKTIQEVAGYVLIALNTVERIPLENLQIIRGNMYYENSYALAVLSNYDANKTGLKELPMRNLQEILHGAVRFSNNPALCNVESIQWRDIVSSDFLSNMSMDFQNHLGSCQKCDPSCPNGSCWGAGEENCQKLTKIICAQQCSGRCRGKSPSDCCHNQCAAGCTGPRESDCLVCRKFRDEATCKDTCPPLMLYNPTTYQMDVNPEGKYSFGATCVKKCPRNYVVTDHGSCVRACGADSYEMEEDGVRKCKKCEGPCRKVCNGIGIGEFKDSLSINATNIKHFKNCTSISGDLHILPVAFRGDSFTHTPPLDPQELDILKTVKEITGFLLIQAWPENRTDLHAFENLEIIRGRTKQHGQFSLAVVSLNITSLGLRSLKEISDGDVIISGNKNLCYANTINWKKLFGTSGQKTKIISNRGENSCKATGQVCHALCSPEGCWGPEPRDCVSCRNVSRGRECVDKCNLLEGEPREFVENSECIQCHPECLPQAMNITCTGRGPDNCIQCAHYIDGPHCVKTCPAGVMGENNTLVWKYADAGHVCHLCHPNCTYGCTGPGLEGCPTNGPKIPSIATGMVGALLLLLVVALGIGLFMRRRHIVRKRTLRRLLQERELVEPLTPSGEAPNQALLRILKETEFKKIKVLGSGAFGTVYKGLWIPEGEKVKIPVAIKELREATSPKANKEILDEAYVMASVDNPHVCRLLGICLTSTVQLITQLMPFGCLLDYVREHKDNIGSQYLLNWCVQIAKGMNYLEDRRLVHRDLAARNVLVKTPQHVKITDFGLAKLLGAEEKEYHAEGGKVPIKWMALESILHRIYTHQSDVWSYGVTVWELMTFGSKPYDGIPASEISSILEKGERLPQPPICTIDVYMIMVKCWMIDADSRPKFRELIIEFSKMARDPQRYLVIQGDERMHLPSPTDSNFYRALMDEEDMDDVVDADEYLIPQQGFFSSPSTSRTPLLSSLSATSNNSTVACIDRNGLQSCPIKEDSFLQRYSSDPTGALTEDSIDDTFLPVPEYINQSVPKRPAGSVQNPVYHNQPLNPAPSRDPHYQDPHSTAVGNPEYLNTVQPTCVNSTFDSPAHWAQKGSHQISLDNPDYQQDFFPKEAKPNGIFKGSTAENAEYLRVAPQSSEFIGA
Sequence of Fibroblast growth factor 10 (Homo sapiens) (O15520 whole entry, looked up): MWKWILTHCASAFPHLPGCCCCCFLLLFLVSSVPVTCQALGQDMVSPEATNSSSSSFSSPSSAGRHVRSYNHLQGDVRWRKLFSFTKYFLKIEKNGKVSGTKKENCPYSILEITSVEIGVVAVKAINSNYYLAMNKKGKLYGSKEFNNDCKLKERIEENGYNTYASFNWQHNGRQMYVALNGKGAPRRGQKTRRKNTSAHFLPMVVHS

Structure (SMILES)	composite z-score [1]	composite z-score [2]	composite z-score [3]	z-score [4]	composite z-score [5]	composite z-score [6]	composite z-score [7]	composite z-score [8]	composite z-score [9]	composite z-score [10]	composite z-score [11]	z-score [12]	composite z-score [13]	composite z-score [14]	composite z-score [15]	composite z-score [16]	composite z-score [17]	composite z-score [18]	composite z-score [19]	composite z-score [20]
CC1CC/C=C\[C@H]2OC34C=CCN(c5ccc(Cl)cc5)C(=O)[C@H]3N(C(CO)C(C)C)C(=O)[C@]4(C)C2C(=O)O1 (stereo not given in full)	1.86	-0.0977	0.281	0.323 (inactive)	-0.0355	-0.364	-0.799	-0.786	-0.717	0.813	-0.806	-0.392	-1.22	-0.505	0.0376	-0.152	-0.154	-0.679	0.184	-0.59
O=C1O[C@H](c2ccccc2)[C@H](c2ccccc2)N2[C@H]1[C@@H](C(=O)N1CCCCCCC1)[C@]1(C(=O)Nc3ccc(C#CCCO)cc31)[C@H]2c1ccc(OCCO)cc1	2.14	2.78	1.42	-0.302 (inactive)	1.65	1.45	1.89	1.66	2.65	1.9	1.62	-1.64	1.72	3.04	1.63	1.65	2.49	3.39	5.44	4.88
O=C1O[C@H](c2ccccc2)[C@H](c2ccccc2)N2[C@H]1[C@@H](C(=O)N1CCN(c3ncccn3)CC1)[C@]1(C(=O)Nc3ccc(C#CCCO)cc31)[C@H]2c1ccc(OCCO)cc1	1.66	0.115	0.536	-0.0244 (inactive)	1.11	1.28	1.12	1.48	0.949	0.463	1.41	-1.35	1.35	1.23	-0.188	0.0614	0.0141	0.242	1.53	0.554
C=CC[C@@]1(C(=O)NCC(O)CO)N=C(c2ccc(OCCCO)cc2)O[C@@H]1c1ccccc1 (stereo not given in full)	1.46	1.24	1.34	-0.195 (inactive)	1.47	0.0168	-0.829	-0.29	-0.135	0.505	1.21	0.235	-0.834	2.22	0.971	0.512	0.786	-0.419	3.73	2.59
COC(=O)C(CC#Cc1ccc2c(c1)[C@]1(C(=O)N2)[C@H](C(=O)N2CCc3cc(OC)c(OC)cc3C2)[C@H]2C(=O)O[C@H](c3ccccc3)[C@H](c3ccccc3)N2[C@@H]1c1ccc(OCCO)cc1)C(=O)OC	1.08	0.0138	0.415	-0.291 (inactive)	1.39	1.3	0.732	0.94	0.544	0.614	1.41	-1.21	0.633	1.07	0.16	-0.0236	-0.159	-0.198	0.254	1.08
C#CCNS(=O)(=O)N(C)C	0.365	-0.0521	-0.55	0.0242 (inactive)	0.296	0.642	0.469	0.31	0.216	-0.128	0.638	0.119	0.713	-0.157	-0.687	-0.096	0.0463	-0.168	0.0976	0.601
Cc1ccc(F)cc1S(=O)(=O)N[C@@H]1CCN(C(=O)c2ccc(OC(C)C)cc2)C1	0.416	-0.274	-0.734	-0.0035 (inactive)	0.969	1	0.5	1.34	0.463	0.0062	0.801	-0.0287	1.08	0.237	-0.603	-0.032	0.0121	-0.425	0.521	0.247
O=C1NC(=O)C2C1C=CC(C(O)c1ccc3c(c1)OCO3)N2Nc1ccc(Cl)cc1Cl (stereo not given)	0.981	0.849	1.06	0.889 (inactive)	0.553	-0.334	0.205	0.304	-0.278	1.19	-0.85	-0.795	-0.0483	1.43	0.527	-0.0846	-0.232	0.265	1.73	0.114
O=C1NC(=O)C2C1C=CC(C(O)CCc1ccccc1)N2Nc1ccccn1 (stereo not given)	0.539	0.673	0.778	-0.735 (inactive)	0.165	0.44	0.261	0.155	0.156	0.584	-0.574	0.204	-0.0953	0.901	0.569	-0.0445	-0.262	-0.279	2.33	0.67
O=C1CSC(c2cccc([N+](=O)[O-])c2)N1c1ccccc1 (stereo not given)	-0.125	0.136	-0.342	0.187 (inactive)	0.523	0.401	0.354	0.404	0.661	0.154	0.551	-1.16	0.688	0.331	-0.071	-0.135	-0.221	-0.073	0.273	0.163
CC(C)[Si](C#C[Si](C(C)C)(C(C)C)C(C)C)(O[C@H](C)c1cn(Cc2cccc(Cl)c2)nn1)C(C)C	0.259	-0.493	-0.578	-0.589 (inactive)	0.539	1.14	0.863	0.433	0.459	-0.33	0.953	-0.266	0.499	1.01	0.506	-0.253	-0.243	-0.175	0.0392	1.03
